The text below walks through data of PubChem BioAssay.

Assay [1] relates to Wnt5a (protein binding on small-molecule microarray). Nature of the assay: Wnt5a binders on small-molecule microarray, primary screen, biophysical, 635/667 nm fluorescence (AID 1142).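 Note: fluorescence read at 667 nm with signal to noise per printed feature.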 The note with it: 635 nm fluorescence, higher = more signal.
Assay [2] in a line: cell viability in Huh7 cells, primary screen, cytotoxicity control for HCV replication inhibitor project, CellTiter-Glo luminescence, basal, 48 h (AID 1143).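 Note: Huh7 hepatoma cells carrying a hepatitis C replication reporter with no stimulus; test concentration not given here.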 The note with it: Huh7 HCV replicon, higher = more signal, called active from +8 up or from −8 down.
A short description of assay [3]: P. aeruginosa biofilm formation inhibitors, primary screen, PAO1 strain, BacTiter-Glo luminescence, LB-PBS (AID 1144). The settings on record: 12 h, higher = more signal.
Assay [4] is described as follows: CREB reporter modulators without forskolin, primary screen, cell-based, PC12, CRE-LacZ reporter, unstimulated (AID 1145). The note with it: no forskolin, luminescence, 4.5 h, higher = more signal, called active from +8 up or from −8 down.
A short description of assay [5]: CREB reporter modulators under forskolin, primary screen, cell-based, PC12, CRE-LacZ reporter, forskolin-stimulated (AID 1146).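 Note: PC12 cells with 6xCRE LacZ reporter stimulated by forskolin 10 µM; beta-galactosidase reporter signal reflecting CREB driven transcription.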 The note with it: luminescence, 4.5 h, higher = more signal, called active from +8 up or from −8 down.
The target in assay [6] is Streptavidin (Streptomyces avidinii) (UniProt P22629). Nature of the assay: streptavidin binders on small-molecule microarray, primary screen, artefact control for SMM compound annotation, biophysical, 635/667 nm fluorescence (AID 1147).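 Note: signal reflects streptavidin binding to arrayed compounds as a control protein.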 The note with it: streptavidin binding, higher = more signal.
Assay [7] in a line: small-molecule binders of probe aInhba, primary screen, biochemical, small-molecule microarray, 635/667 nm fluorescence (AID 1148).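 Note: score merges 667nm spot fluorescence with signal-to-noise for antibody binding to printed compounds.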 The settings on record: higher = more signal.
Assay [8] concerns the target Torsin-1A (Homo sapiens) (UniProt O14656). Nature of the assay: torsin A binders from cell lysate, primary screen, small-molecule microarray, wild-type, 635/667 nm (AID 1149). The note with it: COS7 hTOR1A-WT lysate, 635 nm fluorescence, higher = more signal.
Assay [9] has the same target. Nature of the assay: small-molecule binders of mutant TOR1A in lysate, primary screen, cell lysate, small-molecule microarray, COS7 lysate, 635/667 nm fluorescence (AID 1150).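 Note: score pools 667 nm emission and signal to noise measuring lysate protein binding.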 The settings on record: COS7 hTOR1A mutant lysate, 635 nm fluorescence, higher = more signal.
The test system of assay [10] is Sonic hedgehog protein (Shh). Nature of the assay: small-molecule binders of Shh protein, primary screen, biochemical, small-molecule microarray, 635/667 nm fluorescence (AID 1151).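 Note: Shh protein binding to compounds spotted on small-molecule microarray slides; score combines spot fluorescence intensity with signal-to-noise across triplicate slides.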 The note with it: small-molecule microarray binding, 635 nm fluorescence; higher = more signal.
The nature of assay [11]: E. coli DRC41 culture turbidity changes, primary screen, E. coli filamentation inducer project, strain DRC41, OD650, 48 h (AID 1152).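 Note: E. coli MC1000 strain DRC41 lacking acrAB efflux pump and sulA.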 The settings on record: E. coli DRC41 (acrAB sulA), higher = more signal, called active from +8 up or from −8 down.
The nature of assay [12]: small-molecule binders of probe aLefty1, primary screen, biochemical, small-molecule microarray, 635/667 nm fluorescence (AID 1153).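 Note: score merges spot fluorescence with signal-to-noise ratio from the scanned slide images.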 The settings on record: higher = more signal.
A short description of assay [13]: PSAC antagonists in infected red cells, primary screen, cell-based, P. falciparum Indochina, OD700, 1 h (AID 1154). The note with it: P. falciparum Indochina infected RBC osmotic lysis, higher = more signal, called active from +8 up or from −8 down.
Assay [14] is described as follows: PSAC antagonists in infected red cells, primary screen, cell-based, P. falciparum Indochina, OD700, 2 h (AID 1155).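 Note: lysis reports solute entry through the parasite surface anion channel PSAC; channel blockers reduce lysis of infected cells.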 The note with it: P. falciparum Indochina infected erythrocytes, osmotic lysis OD700; higher = more signal, called active from +8 up or from −8 down.
Assay [15] can be described thus: osmotic lysis modulators in infected erythrocytes, primary screen, PSAC antagonist project, cell-based, P. falciparum Indochina, OD700, 3 h (AID 1156). The settings on record: higher = more signal, called active from +8 up or from −8 down.
A short description of assay [16]: PSAC antagonists in infected red cells, primary screen, cell-based, P. falciparum Indochina, OD700, 18 h (AID 1157). The note with it: P. falciparum Indochina infected erythrocytes, osmotic lysis OD700, 18 h; higher = more signal, called active from +8 up or from −8 down.
A short description of assay [17]: modulators of S6 phosphorylation in cells, primary screen, cell-based, A549, cytoblot, luminescence, serum-stimulated (AID 1158).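 Note: serum-stimulated A549 lung adenocarcinoma cells; signal is phosphorylated S6 detected by cytoblot immunostaining with HRP secondary.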 The note with it: A549 phospho-S6 cytoblot, 5 h, higher = more signal.
Assay [18] has as its target NADPH oxidase 2 (Homo sapiens) (UniProt P04839). Nature of the assay: NOX2-dependent H2O2 signal modulators, primary screen, NOX inhibitor project, cell-based, HEK293-NOX2, PMA-stimulated, Amplex Red fluorescence (AID 1159). Note: test concentration not given here. The note with it: 45 min, higher = more signal, called active from +8 up or from −8 down.
Assay [19] concerns the target NADPH oxidase 4 (Homo sapiens) (UniProt Q9NPH5). Nature of the assay: NOX4-dependent H2O2 signal modulators, primary screen, NOX inhibitor project, cell-based, HEK293-NOX4, tetracycline-induced, Amplex Red fluorescence (AID 1160). The note with it: 45 min, higher = more signal, called active from +8 up or from −8 down.
Assay [20] addresses NADPH oxidase 5 (Homo sapiens) (UniProt Q96PH1). Nature of the assay: NOX5-dependent H2O2 signal modulators, primary screen, NOX inhibitor project, cell-based, HEK293-NOX5, Amplex Red fluorescence (AID 1161). The note with it: HEK293-NOX5, ionomycin, 45 min, higher = more signal.

The source made the active and inactive calls. Unless noted, the rule behind the calls is not given here.

Streptavidin (Streptomyces avidinii), sequence (P22629 whole entry, looked up): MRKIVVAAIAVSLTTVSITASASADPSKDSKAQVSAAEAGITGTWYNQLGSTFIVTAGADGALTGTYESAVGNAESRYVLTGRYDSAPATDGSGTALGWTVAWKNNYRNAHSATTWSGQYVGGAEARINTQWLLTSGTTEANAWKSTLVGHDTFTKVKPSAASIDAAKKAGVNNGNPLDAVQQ
NADPH oxidase 2 (Homo sapiens), sequence (P04839 whole entry, looked up): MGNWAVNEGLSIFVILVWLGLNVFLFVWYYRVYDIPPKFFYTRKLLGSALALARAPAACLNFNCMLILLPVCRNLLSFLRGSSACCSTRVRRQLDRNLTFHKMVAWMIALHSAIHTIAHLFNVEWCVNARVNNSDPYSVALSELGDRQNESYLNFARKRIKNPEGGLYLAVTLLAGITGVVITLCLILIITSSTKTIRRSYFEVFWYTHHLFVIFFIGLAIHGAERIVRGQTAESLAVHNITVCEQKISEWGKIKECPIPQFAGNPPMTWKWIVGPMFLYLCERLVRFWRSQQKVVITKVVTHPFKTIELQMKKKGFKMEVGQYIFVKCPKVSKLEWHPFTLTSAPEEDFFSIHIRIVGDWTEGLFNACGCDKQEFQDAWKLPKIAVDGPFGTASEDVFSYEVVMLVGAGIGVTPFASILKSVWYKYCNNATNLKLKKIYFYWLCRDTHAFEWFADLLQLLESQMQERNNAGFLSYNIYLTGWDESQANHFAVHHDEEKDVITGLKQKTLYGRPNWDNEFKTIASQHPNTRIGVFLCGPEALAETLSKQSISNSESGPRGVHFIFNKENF
Torsin-1A (Homo sapiens), sequence (O14656 whole entry, looked up): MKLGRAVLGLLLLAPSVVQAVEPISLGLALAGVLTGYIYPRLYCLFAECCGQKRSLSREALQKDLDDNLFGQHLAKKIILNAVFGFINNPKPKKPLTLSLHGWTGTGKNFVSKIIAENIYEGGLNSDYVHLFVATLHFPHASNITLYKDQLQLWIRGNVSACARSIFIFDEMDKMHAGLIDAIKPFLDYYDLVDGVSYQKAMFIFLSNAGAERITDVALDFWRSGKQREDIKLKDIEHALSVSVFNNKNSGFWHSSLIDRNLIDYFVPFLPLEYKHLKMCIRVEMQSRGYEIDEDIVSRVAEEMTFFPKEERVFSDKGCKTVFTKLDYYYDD
NADPH oxidase 4 (Homo sapiens), sequence (Q9NPH5 whole entry, looked up): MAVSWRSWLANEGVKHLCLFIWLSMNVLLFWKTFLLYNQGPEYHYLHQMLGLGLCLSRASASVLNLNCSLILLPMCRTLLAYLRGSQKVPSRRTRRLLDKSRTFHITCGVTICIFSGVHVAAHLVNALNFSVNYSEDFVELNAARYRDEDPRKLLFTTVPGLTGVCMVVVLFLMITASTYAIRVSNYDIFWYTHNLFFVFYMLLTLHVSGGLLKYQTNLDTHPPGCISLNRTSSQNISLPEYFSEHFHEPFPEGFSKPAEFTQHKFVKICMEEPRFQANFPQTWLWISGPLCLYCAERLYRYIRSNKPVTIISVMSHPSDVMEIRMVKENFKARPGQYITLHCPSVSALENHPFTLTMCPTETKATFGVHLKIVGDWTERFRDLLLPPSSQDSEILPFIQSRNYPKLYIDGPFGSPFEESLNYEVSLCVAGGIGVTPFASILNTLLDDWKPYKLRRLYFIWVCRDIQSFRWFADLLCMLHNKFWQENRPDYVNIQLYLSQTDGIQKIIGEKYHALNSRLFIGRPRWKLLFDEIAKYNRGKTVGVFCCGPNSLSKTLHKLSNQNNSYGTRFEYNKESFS
NADPH oxidase 5 (Homo sapiens), sequence (Q96PH1 whole entry, looked up): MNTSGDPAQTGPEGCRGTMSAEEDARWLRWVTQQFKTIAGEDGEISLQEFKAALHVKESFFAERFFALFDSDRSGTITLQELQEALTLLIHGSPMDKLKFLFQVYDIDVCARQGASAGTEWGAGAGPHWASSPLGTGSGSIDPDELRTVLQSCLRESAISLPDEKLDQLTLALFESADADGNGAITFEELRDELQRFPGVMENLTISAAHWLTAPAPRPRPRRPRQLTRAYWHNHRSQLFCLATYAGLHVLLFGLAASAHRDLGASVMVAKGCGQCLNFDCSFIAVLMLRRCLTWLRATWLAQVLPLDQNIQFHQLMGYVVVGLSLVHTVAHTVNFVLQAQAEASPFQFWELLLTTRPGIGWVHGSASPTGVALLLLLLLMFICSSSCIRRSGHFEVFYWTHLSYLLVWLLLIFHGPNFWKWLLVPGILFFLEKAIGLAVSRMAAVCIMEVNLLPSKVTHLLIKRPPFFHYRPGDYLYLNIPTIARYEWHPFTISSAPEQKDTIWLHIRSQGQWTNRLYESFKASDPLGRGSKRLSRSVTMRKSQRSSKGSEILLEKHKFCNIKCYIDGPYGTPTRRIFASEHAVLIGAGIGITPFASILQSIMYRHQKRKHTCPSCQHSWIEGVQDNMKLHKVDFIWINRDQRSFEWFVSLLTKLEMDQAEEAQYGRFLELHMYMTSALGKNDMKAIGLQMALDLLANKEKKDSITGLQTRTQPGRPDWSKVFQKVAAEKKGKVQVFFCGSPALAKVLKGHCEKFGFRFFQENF

For the compound `C=C(CCCC)/C(=C/C[C@@H](OC(C)=O)c1cccc(OCCO)c1)c1cc(C(=O)OC)ccc1OC`, the composite z-score in assay [1] is -0.257; in assay [6], -0.697; in assay [7], -0.0645; with Torsin-1A (Homo sapiens) [8], 0.146; in the assay with Torsin-1A (Homo sapiens) [9], -0.558; in [10], 1.48. Further, the composite z-score in [12] was -0.0969. Also, the z-score in [2] was -0.917 (inactive); in [3] it was 0.198 (inactive); in assay [4], 4.5 (inactive); in [5], 1.48 (inactive); in [11], 0.198 (inactive); in assay [13], 17.4 (active). In addition, the z-score is 3.45 (inactive) in assay [14]; 1.42 (inactive) in [15]; 1.02 (inactive) in [16]; 0.0322 in assay [17]; -2.13 (inactive) in assay [18]; -1.16 (inactive) in [19]. This compound had a z-score in [20] of -1.88.

For `COc1ccc(C(=O)Nc2cccc(CN3C(=O)[C@]4(O[C@H](CC(=O)N(CCO)Cc5ccccc5)[C@@H]([Si](C)(C)c5ccc(OC)cc5)[C@@H]4C)c4ccccc43)c2)cc1`, the composite z-score was 0.997 in assay [1]; 0.127 in assay [6]; -0.0131 in [7]; 0.0401 with Torsin-1A (Homo sapiens) [8]; 0.395 in the assay with Torsin-1A (Homo sapiens) [9]; 1.48 in assay [10]. Further, in assay [12], the composite z-score amounted to 0.0892. In addition, the z-score was -4.13 (inactive) in [2]; 0.172 (inactive) in [3]; 1.72 (inactive) in [4]; -1.33 (inactive) in assay [5]; 0.556 (inactive) in [11]; 4.41 (inactive) in assay [13]. Besides, the z-score in assay [14] was 0.614 (inactive); in assay [15], 0.0064 (inactive); in assay [16] it was 0.795 (inactive); in [17], 0.805; in assay [18] it was 0.936 (inactive); in assay [19], 0.871 (inactive). Also, the z-score in [20] was found to be 3.51.

Take `C=CC[C@@]1(C(=O)NCCCOC)N=C(c2ccc(OCCCO)cc2)O[C@@H]1c1ccccc1CN=[N+]=[N-]`: the composite z-score in assay [1] is 0.645; in [6], 0.706; in assay [7], 0.0921; with Torsin-1A (Homo sapiens) [8], 0.112; with Torsin-1A (Homo sapiens) [9], 0.734; in [10], 0.0532. This compound also displayed a composite z-score in assay [12] of 0.607. In addition, the z-score in assay [2] was -3.72 (inactive); in assay [3], -0.584 (inactive); in assay [4], -0.45 (inactive); in assay [5], -0.48 (inactive); in assay [11], 1.14 (inactive); in assay [13], 22.3 (active). The z-score in [14] is 2.5 (inactive); in [15], 0.493 (inactive); in [16], -1.34 (inactive); in assay [17], 0.812; in assay [18], -0.477 (inactive); in assay [19], 0.648 (inactive). Besides, the z-score in [20] was -0.274.

As to `CCCC=C(CCC)[C@@H](NC(=O)c1ccc(C(=O)OC)cc1)c1ccc(C(=O)OC)cc1`, the composite z-score in assay [1] is 0.41; in assay [6], 0.239; in [7], 0.18; with Torsin-1A (Homo sapiens) [8] it was -0.266; with Torsin-1A (Homo sapiens) [9], -0.415; in [10], -1.35. The same compound gave a composite z-score in assay [12] of 0.211. For the same compound, the z-score in assay [2] is -2.2 (inactive); in assay [3] it was 0.668 (inactive); in assay [4] it was 1.53 (inactive); in assay [5], 1.06 (inactive); in [11], -1.99 (inactive); in assay [13], 0.67 (inactive). Further, the z-score in [14] was 0.409 (inactive); in assay [15], 1.33 (inactive); in [16], 0.618 (inactive); in assay [17], -0.574; in assay [18], -0.542 (inactive); in assay [19] it was -3.29 (inactive). The same compound came in with a z-score in [20] of 1.5.
